The results in this text go back to PubChem BioAssay (EPA / NIEHS).

Results filed as inconclusive are left out. Some compounds were tested as several samples or in several runs, with calls that do not always agree. Active and inactive are the calls of the source. Rule for the calls, unless noted: active = hit-call score of the fitted dose curve at least 0.9, where 1 is the maximum; inactive = score below 0.9.

Estrogen receptor (Homo sapiens), sequence (P03372 whole entry, looked up): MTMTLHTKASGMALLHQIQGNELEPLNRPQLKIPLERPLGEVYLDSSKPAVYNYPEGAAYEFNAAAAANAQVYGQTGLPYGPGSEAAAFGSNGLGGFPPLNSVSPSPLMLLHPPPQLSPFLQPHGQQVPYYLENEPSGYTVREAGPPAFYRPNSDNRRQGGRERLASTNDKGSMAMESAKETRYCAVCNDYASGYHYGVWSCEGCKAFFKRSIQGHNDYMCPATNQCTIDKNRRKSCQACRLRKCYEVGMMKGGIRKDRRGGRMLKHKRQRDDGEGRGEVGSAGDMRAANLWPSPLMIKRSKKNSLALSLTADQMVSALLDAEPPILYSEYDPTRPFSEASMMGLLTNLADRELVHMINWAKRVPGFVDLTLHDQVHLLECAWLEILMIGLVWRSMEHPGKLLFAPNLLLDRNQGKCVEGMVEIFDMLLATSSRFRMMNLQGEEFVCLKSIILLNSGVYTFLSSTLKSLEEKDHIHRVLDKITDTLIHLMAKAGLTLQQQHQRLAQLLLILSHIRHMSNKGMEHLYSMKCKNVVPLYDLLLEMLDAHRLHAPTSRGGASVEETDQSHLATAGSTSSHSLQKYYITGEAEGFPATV

One test concerns the target Estrogen receptor (Homo sapiens) (UniProt P03372). The test is described as follows: CCTE_Deisenroth_AIME_384WELL_LUC_Inactive: CCTE's 384-well Estrogen Receptor Transactivation Assay without AIME metabolic competence (ERTA luciferase; metabolism negative), Deisenroth Lab (AID 2284038; active = hit-call score of the fitted dose curve at least 0.9, where 1 is the maximum;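 note: VM7Luc4E2 breast cells given medium preincubated 2 h with S9-free microspheres; hits raise estrogen receptor luciferase signal so potencies reflect agonists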). A digest of the protocol: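 Chemicals (10-point series, 0.002 - 200 uM) were incubated 2 hours with alginate-water microsphere lids lacking S9, then the conditioned medium was transferred to VM7Luc4E2 breast cells for 24 hour. Luciferase induction was read by bioluminescence, fitted upward relative to 17beta-estradiol.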
As to `CCCCCCC(=O)O`, the molecule was called inactive.
In the case of `COC(=O)CCCCC(=O)OC`, the outcome was inactive.
For orientation: AC50 means the concentration giving half of the maximal activity seen. With `CCN(CC)CCNc1ccc(CNC=O)c2sc3ccc(OC)cc3c(=O)c12`, the concentration at half-maximal activity (AC50) is 26.2 µM (active).
Regarding `N#C[C@@H]1CC(F)(F)CN1C(=O)CNC1CC2CCC(C1)N2c1ncccn1` (stereo partly specified), the call was inactive.
For the molecule `ClC1=C(Cl)C(Cl)(Cl)C(Cl)=C1Cl`, the outcome was inactive.
`CCCCCCCCCCCCCCCS(=O)(=O)Oc1ccccc1`: the AC50 was 9.6 µM (active).
The same measure, in the same setting: with `O=C(O)c1ccccc1C(c1ccc(O)cc1)c1ccc(O)cc1` the figure was 98.9 µM (active).
For `OCCC(F)(F)C(F)(F)C(F)(F)C(F)(F)C(F)(F)C(F)(F)C(F)(F)C(F)(F)F`, the molecule was classed as inactive.
Take `CCCCCCCCC(=O)O`: the molecule was called inactive.
On the same count and under the same terms, with `CCCCOCCO` the entry was “inactive”; with `COCC(C)OCC(C)O` (stereo unspecified), “inactive”.
On the same count and under the same terms, with `COc1ccc([N+](=O)[O-])cc1N` the entry was “inactive”; with `CCCCCCCC(=O)O`, “inactive”; with `CC#C[C@]1(O)CC[C@H]2[C@@H]3CCC4=CC(=O)CCC4=C3[C@@H](c3ccc(N(C)C)cc3)C[C@@]21C`, “inactive”.
Turning to `OC1CCCCC1`, the result was inactive.
In the case of `CN1CCC[C@H]1c1cccnc1`, the outcome was inactive.
Regarding `OCCC(F)(F)C(F)(F)C(F)(F)C(F)(F)C(F)(F)C(F)(F)F`, the molecule was classed as inactive.
Same read-out and setting: in the case of `CCCCC(CC)COC(=O)CCCCC(=O)OCc1ccccc1` (stereo unspecified) it was “inactive”; in that of `Cc1ccc(S(=O)(=O)O)c(C)c1`, “inactive”.

System in a further test: not listed separately
The test is described as follows: CCTE_Deisenroth_AIME_384WELL_CTox_Inactive: Cytotoxicity Assessment (CTOX) in CCTE's 384-well Estrogen Receptor Transactivation Assay without AIME metabolic competence (metabolism negative), Deisenroth Lab (AID 2284039; active = hit-call score of the fitted dose curve at least 0.9, where 1 is the maximum;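 note: cell viability via live-cell protease substrate cleaved to fluorescent probe; cells exposed 24 h to medium preincubated 2 h with alginate-water beads without S9; loss of fluorescence signal means loss of viability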). A digest of the protocol: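 Metabolism-negative arm: chemicals (10-point, 0.002 - 200 uM) preincubated 2 h with alginate-water lids, medium moved onto VM7Luc4E2 cells for 24 h. Fluorescent live-cell protease readout; bidirectional curve fit.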
`CCN(CC)CCNc1ccc(CNC=O)c2sc3ccc(OC)cc3c(=O)c12`: the AC50 was 120 µM (active).
With `N#C[C@@H]1CC(F)(F)CN1C(=O)CNC1CC2CCC(C1)N2c1ncccn1` (stereo partly specified), the call was inactive.
On the same count and under the same terms, in the case of `CCCCCCCCCCCCCCCS(=O)(=O)Oc1ccccc1` it was “inactive”; in that of `O=C(O)c1ccccc1C(c1ccc(O)cc1)c1ccc(O)cc1`, “inactive”.
Regarding `CCCCCCCCCCCCN1CCCC1=O`, the AC50 is 57.1 µM (active).
With `c1ccc2cc3c(ccc4ccccc43)cc2c1`, the result was inactive.
As for `CCCCCCCCC(=O)O`, the result was inactive.
Same read-out and setting: in the case of `CCCCOCCO` it was “inactive”.
Consider `COc1ccc([N+](=O)[O-])cc1N`, for which the half-maximal activity concentration (AC50) was 100 µM (active).
As to `CC(C)(C)c1ccc(O)c(C(C)(C)C)c1`, the AC50 is 179 µM (active).
As to `CCCCCCCC(=O)O`, the call was inactive.
On the same count and under the same terms, in the case of `CC#C[C@]1(O)CC[C@H]2[C@@H]3CCC4=CC(=O)CCC4=C3[C@@H](c3ccc(N(C)C)cc3)C[C@@]21C` it was “inactive”; in that of `OC1CCCCC1`, “inactive”; in that of `CN1CCC[C@H]1c1cccnc1`, “inactive”.
As for `OCCC(F)(F)C(F)(F)C(F)(F)C(F)(F)C(F)(F)C(F)(F)F`, the call was inactive.
`Oc1cc2ccccc2c2ccccc12`: the AC50 is 10.3 µM (active).
Regarding `Cc1ccc(S(=O)(=O)O)c(C)c1`, the result was inactive.

A further test has as its target Estrogen receptor (Homo sapiens) (UniProt P03372). Description: CCTE_Deisenroth_AIME_384WELL_LUC_Shift: CCTE's 384-well Estrogen Receptor Transactivation Assay with AIME metabolic competence data shift (ERTA luciferase; difference in metabolism positive and negative), Deisenroth Lab (AID 2284041).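 Note: shift is response with S9 minus without S9 so positive means metabolism raised ER signal.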 A digest of the protocol:
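Test chemicals (0.002–200 uM, 10-point) were pre-incubated 2 h with alginate microspheres containing phenobarbital/beta-naphthoflavone-induced male Sprague Dawley rat liver S9 or water, then medium was transferred to VM7Luc4E2 cells for 24 h luciferase readout; shift = S9-positive minus S9-negative normalized response.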
For `CCCCCCC(=O)O`, the result was inactive.
Take `COC(=O)CCCCC(=O)OC`: the result was inactive.
Turning to `CCN(CC)CCNc1ccc(CNC=O)c2sc3ccc(OC)cc3c(=O)c12`, the AC50 is 5.72 µM (active).
`N#C[C@@H]1CC(F)(F)CN1C(=O)CNC1CC2CCC(C1)N2c1ncccn1` (stereo partly specified): the outcome was inactive.
Same read-out and setting: with `ClC1=C(Cl)C(Cl)(Cl)C(Cl)=C1Cl` the entry was “inactive”.
Turning to `CCCCCCCCCCCCCCCS(=O)(=O)Oc1ccccc1`, the result was inactive.
On to `O=C(O)c1ccccc1C(c1ccc(O)cc1)c1ccc(O)cc1`, for which the AC50 is 126 µM (active).
Turning to `CCCCCCCCCCCCN1CCCC1=O`, the outcome was inactive.
On to `c1ccc2cc3c(ccc4ccccc43)cc2c1`, for which the half-maximal activity concentration (AC50) is 64.2 µM (active).
As for `OCCC(F)(F)C(F)(F)C(F)(F)C(F)(F)C(F)(F)C(F)(F)C(F)(F)C(F)(F)F`, the outcome was inactive.
As for `CCCCCCCCC(=O)O`, the result was inactive.
The same measure, in the same setting: in the case of `CCCCOCCO` it was “inactive”; in that of `COCC(C)OCC(C)O` (stereo unspecified), “inactive”; in that of `COc1ccc([N+](=O)[O-])cc1N`, “inactive”.
`CC(C)(C)c1ccc(O)c(C(C)(C)C)c1`: the half-maximal activity concentration (AC50) is 77.6 µM (active).
On to `C[C@@H]1C[C@H]2[C@@H]3CCC4=CC(=O)C=C[C@]4(C)[C@@]3(F)[C@@H](O)C[C@]2(C)[C@@]1(O)C(=O)COP(=O)(O)O`, for which the outcome was inactive.
As for `CCCCCCCC(=O)O`, the AC50 is 42.1 µM (active).
As to `CC#C[C@]1(O)CC[C@H]2[C@@H]3CCC4=CC(=O)CCC4=C3[C@@H](c3ccc(N(C)C)cc3)C[C@@]21C`, the result was inactive.
In the case of `OC1CCCCC1`, the outcome was inactive.
The same measure, in the same setting: with `CN1CCC[C@H]1c1cccnc1` the entry was “inactive”.
Take `OCCC(F)(F)C(F)(F)C(F)(F)C(F)(F)C(F)(F)C(F)(F)F`: the result was inactive.
In the case of `Oc1cc2ccccc2c2ccccc12`, the outcome was inactive.
Turning to `CCCCC(CC)COC(=O)CCCCC(=O)OCc1ccccc1` (stereo unspecified), the result was inactive.
Still for that read-out and setting: in the case of `Cc1ccc(S(=O)(=O)O)c(C)c1` it was “inactive”.

System in another test: not listed separately
Description: CCTE_Shafer_MEA_dev_burst_rate: CCTE's Neural Network Formation Assay for Burst Rate, Shafer Lab (AID 2284042).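 For AC50: potency for loss of burst rate below DMSO control.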 In short, it runs like this: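 Cells plated, treated day 0; recorded DIV 5, 7, 9, 12; fed and re-treated DIV 5, 9. Endpoint: bursts per recording time, active-electrode well mean, trapezoidal AUC, fitted in decreasing direction against DMSO baseline.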
On to `CC(O)CO` (stereo unspecified), for which the molecule was classed as inactive.
In the case of `CC1=C(/C=C/C(C)=C/C=C/C(C)=C/C(=O)O)C(C)(C)CCC1`, the AC50 is 4.01 µM (active).
On to `c1ccc2c(c1)Cc1ccccc1-2`, for which the outcome was inactive.
As for `C=C(C)C(=O)OCCC(F)(F)C(F)(F)C(F)(F)C(F)(F)C(F)(F)C(F)(F)F`, the molecule was classed as inactive.
Still for that read-out and setting: in the case of `c1ccc2cc3c(ccc4ccccc43)cc2c1` it was “inactive”; in that of `OCCC(F)(F)C(F)(F)C(F)(F)C(F)(F)C(F)(F)C(F)(F)C(F)(F)C(F)(F)F`, “inactive”.
Regarding `c1ccc2c(c1)ccc1ccccc12`, the molecule was classed as inactive.
In the case of `CC#C[C@]1(O)CC[C@H]2[C@@H]3CCC4=CC(=O)CCC4=C3[C@@H](c3ccc(N(C)C)cc3)C[C@@]21C`, the AC50 is 5.1 µM (active) and the outcome was inactive.
With `CN1CCC[C@H]1c1cccnc1`, the molecule was classed as inactive.
On the same count and under the same terms, in the case of `OCCC(F)(F)C(F)(F)C(F)(F)C(F)(F)C(F)(F)C(F)(F)F` it was “inactive”.
